Assay results from PubChem BioAssay.
The source made the active and inactive calls.

Assays:
[1] = compound effects on lung adenocarcinoma cell viability – A549, calcein-AM fluorescence, 48 h, basal, profiling panel (AID 1162); conditions: higher = more signal
[2] = compound effects on differentiated 3T3-L1 adipocyte viability – cell-based, 3T3-L1 adipocytes, calcein-AM fluorescence, 48 h, basal, profiling panel (AID 1163); conditions: 3T3-L1 adipocytes viability, higher = more signal
[3] = compound effects on hepatocellular carcinoma cell viability – HepG2, calcein-AM fluorescence, 48 h, basal, profiling panel (AID 1164); conditions: higher = more signal
[4] = compound effects on multiple myeloma cell viability – MM1S, calcein-AM fluorescence, 48 h, basal, profiling panel (AID 1165); conditions: higher = more signal
[5] = calcein-AM signal in unstimulated myeloma cells – cell-based, calcein-AM fluorescence, 48 h, PK04 Diversity Set, profiling panel (AID 1166); conditions: RPMI8226 myeloma viability, higher = more signal;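 note: cells grown under basal conditions without added stimulus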
[6] = JC-1 mitochondrial signal, unstimulated HepG2 cells – cell-based, JC-1 fluorescence, 24 h, 100 nL compound, profiling panel (AID 1167); conditions: HepG2 mitochondrial potential, higher = more signal
[7] = JC-1 mitochondrial signal, unstimulated adipocytes – cell-based, JC-1 fluorescence, 3T3-L1 adipocytes, 24 h, 100 nL compound, profiling panel (AID 1168); conditions: JC-1 mitochondrial fluorescence, higher = more signal, called active from +8 up or from −8 down
[8] = JC-1 mitochondrial signal, unstimulated myeloma cells – cell-based, JC-1 fluorescence, RPMI8226, 24 h, 100 nL compound, profiling panel (AID 1169); conditions: JC-1 mitochondrial potential fluorescence, higher = more signal
[9] = JC-1 mitochondrial signal, unstimulated MM1S myeloma – cell-based, JC-1 fluorescence, 24 h, 100 nL compound, profiling panel (AID 1170); conditions: MM1S mitochondrial potential, higher = more signal
[10] = resazurin metabolic signal in A549 cells – cell-based, resazurin fluorescence, 24 h, PK04 Diversity Set, profiling panel (AID 1171); conditions: A549 viability, higher = more signal, called active from +8 up or from −8 down
Note: test concentration not given here.

Structure (SMILES)	z-score [1]	z-score [2]	z-score [3]	z-score [4]	z-score [5]	z-score [6]	z-score [7]	z-score [8]	z-score [9]	z-score [10]
CO[C@H]1O[C@H](CO)[C@@H](OC(=O)Nc2ccc(Oc3ccccc3)cc2)[C@H](OC(=O)Nc2ccc3c(c2)OCO3)[C@H]1OC(=O)Nc1ccc2c(c1)OCO2	-0.331	0.377	0.106	-0.789	-0.594	-0.185	2.17 (inactive)	-0.583	0.818	0.104 (inactive)
C=C[C@H](CO)NS(=O)(=O)c1ccc(Br)cc1	1.52	0.131	1.34	-0.328	-0.451	0.63	0.489 (inactive)	0.3	0.525	0.204 (inactive)
CC1CC/C=C\[C@H]2OC34C=CCN(C(C)(C)C)C(=O)[C@H]3N(CCO)C(=O)[C@@H]4C2C(=O)O1 (stereo not given in full)	-0.986	1.09	-0.593	1.16	-0.197	-0.669	-0.354 (inactive)	-0.0147	0.927	0.283 (inactive)
CCOC(=O)C[C@H]1[C@H](OC(=O)c2cc3ccccc3oc2=O)[C@@H](NC(=O)c2ccccc2)c2cc(OCCCO)ccc2N1C(=O)c1ccc2ccccc2n1	0.282	0.785	-0.112	-0.0357	-1.08	-0.314	0.122 (inactive)	-0.311	-0.0496	-0.886 (inactive)
COC(=O)[C@@]1(Cc2ccc(F)cc2)[C@H]2c3cc(C(=O)N4CCCC4)n(CCCNc4ncc(C(F)(F)F)cc4Cl)c3C[C@H]2CN1C(=O)c1ccccc1	-0.386	-0.68	0.0224	-1.48	-1.13	1.12	-1.8 (inactive)	-0.501	-1.2	-0.733 (inactive)
CC(C)C(=C=CC[C@@H](O)c1ccc(OCCO)cc1)C[C@@H](O)COCc1ccccc1	2.2	1.46	1.2	-0.619	0.471	1.52	0.404 (inactive)	-0.147	-1.11	0.343 (inactive)
COC(=O)[C@@]1(CCS(=O)(=O)c2ccccc2)N=C(c2ccc(OCCCO)cc2)O[C@H]1c1ccccc1CN=[N+]=[N-]	-1.33	-0.688	-1.12	-1.92	-2.59	-1.13	0.877 (inactive)	-1.22	-1.56	-2.08 (inactive)
CC(C)C[C@@H]1NC(=O)[C@@H]2C[C@H](C(=O)O)[C@H](c3cccc(OCCO)c3)N2C1=O	0.196	0.237	-0.404	0.101	-0.57	0.555	-0.531 (inactive)	0.719	0.897	0.0499 (inactive)
C[C@H]1NC(=O)[C@@]23C(=O)N[C@@H](Cc4ccccc4)C2[C@H](C)[C@@]2(C)O[C@H]2C3/C=C/C/C=C\CNC(=O)[C@@H]2CCCN2C1=O (stereo not given in full)	-0.197	0.286	-0.0389	-1.6	0.727	-0.0133	0.0802 (inactive)	0.263	-0.507	0.437 (inactive)
COc1ccc([Si](C)(C)[C@@H]2[C@@H](CCO)O[C@]3(C(=O)N(Cc4ccc(N(C=O)c5ccccc5)cc4)c4ccccc43)[C@H]2C)cc1	-0.844	-0.193	-3.46	-1.94	-3.9	-0.164	0.21 (inactive)	-0.95	-1.26	-2.71 (inactive)
CCOC(=O)[C@H]1C/C=C/C[C@H](C(=O)OCC)C(=O)O[C@H]2[C@@H](OC)O[C@H](CO)[C@@H](OC(=O)c3c(OC)cccc3OC)[C@@H]2OC1=O	-4.24	0.125	-4.96	-3.3	-4.09	-3.48	0.154 (inactive)	-0.999	-1.96	-4.38 (inactive)
CN1C(=O)C2C=CC(C(O)C3CC=CCC3)N(N(c3ccccc3)c3ccccc3)C2C1=O (stereo not given)	-0.0631	-1.9	0.125	0.535	-0.785	-0.77	-0.339 (inactive)	-0.23	-0.711	-0.501 (inactive)
C=CCN1C(=O)[C@]2(O[C@H](CCn3cc([C@H](O)c4ccccc4)nn3)[C@@H]([Si](C)(C)c3ccc(OC)cc3)[C@@H]2C)c2cc(N3CCC3=O)ccc21	-0.668	0.87	-1.39	-2.05	-2.95	2.75	0.85 (inactive)	-0.949	0.507	-1.71 (inactive)
CCOC(=O)C[C@H]1[C@H](OC(=O)c2ccc(C(=O)c3ccccc3)cc2)[C@@H](NC(=O)c2ccccc2)c2cc(OCCCO)ccc2N1C(=O)c1ccc2ccccc2n1	0.29	-0.356	0.74	0.294	-0.465	1	1.76 (inactive)	-0.517	-0.386	-0.142 (inactive)
CCCCN1CC=CC23O[C@@H]4C=CCCOC(=O)C4[C@H]2C(=O)N(CCCCCCO)[C@@H]3C1=O (stereo not given in full)	0.384	-0.585	0.441	1.51	-0.363	0.493	0.271 (inactive)	-0.109	-0.399	-0.176 (inactive)
CCCC#C[Si](O[C@H](CC)c1cn(Cc2cccc(Cl)c2)nn1)(C(C)C)C(C)C	1.19	-1.07	1.58	-1.07	-0.223	-0.742	-0.228 (inactive)	-0.112	-0.916	0.158 (inactive)
COc1ccc([Si](C)(C)[C@H]2[C@H](CC(=O)N3Cc4ccccc4C[C@H]3CO)O[C@@]3(C(=O)N(Cc4cccc(N5CCC5=O)c4)c4ccccc43)[C@@H]2C)cc1	0.0575	0.441	-0.616	-2.68	-3	0.419	0.465 (inactive)	-1.02	-1.23	-0.919 (inactive)
COC(=O)[C@]1(CCC(=O)OC(C)(C)C)N=C(c2ccc(OCCCO)cc2)O[C@@H]1c1ccccc1CN=[N+]=[N-]	-2.13	-0.354	-3.03	-3.55	-3.95	-1.93	-0.718 (inactive)	-1.16	-2.7	-2.22 (inactive)
C=CCN1C(=O)[C@@]2(Cc3ccccc31)N=C(c1ccc(OCCCO)cc1)O[C@H]2c1ccccc1	-0.914	-0.107	-1.38	-3.23	-2.16	-0.927	0.133 (inactive)	-0.942	-1.29	-1.99 (inactive)
CN(C)CCCCCCNC(=O)[C@@H]1C[C@@H]2C(=O)N[C@@H](Cc3ccccc3)C(=O)N2[C@@H]1c1ccc(O)cc1	-0.58	0.502	-0.948	-1.45	-0.571	-1.15	-1.42 (inactive)	-0.00023	0.0429	-1.03 (inactive)
CC1CC/C=C\[C@H]2OC34C=CCN(Cc5ccccc5)C(=O)[C@H]3N(CCCO)C(=O)[C@@H]4C2C(=O)O1 (stereo not given in full)	-0.0905	0.324	-0.0453	-0.142	0.197	0.0693	0.237 (inactive)	-0.0499	1.68	-0.433 (inactive)
COC(=O)[C@@]1(Cc2ccccc2)N=C(c2ccc(OCCCO)cc2)O[C@H]1c1ccccc1	-1.98	0.598	-1.69	-3.6	-3.94	-2.02	0.294 (inactive)	-1.1	-0.354	-2.02 (inactive)
NCCCCCNC(=O)[C@@H]1C[C@@H]2C(=O)N[C@@H](Cc3ccccc3)C(=O)N2[C@@H]1c1ccc(O)cc1	-0.119	0.588	-0.0207	-1.4	-0.0144	0.181	-0.0278 (inactive)	0.00631	0.397	-0.0029 (inactive)
CC(C)OC(=O)C=C1C[C@@H](c2ccccn2)O[C@@H](c2ccccn2)O1	-0.564	-0.631	-0.217	0.667	-1.14	-0.894	-0.341 (inactive)	0.65	-0.816	0.118 (inactive)
C=CCNC(=O)[C@@H]1[C@H]2C(=O)O[C@H](c3ccccc3)[C@H](c3ccccc3)N2[C@H](c2ccc(O)cc2)[C@@]12C(=O)Nc1ccc(C#CCNC(N)=O)cc12	0.0067	1.09	0.767	-0.925	-0.179	-1.14	-1.07 (inactive)	-0.994	0.435	0.552 (inactive)
C=C(COC)C(=O)CC[C@@H](OC(C)=O)c1ccc(CO)o1	-0.97	0.186	0.473	-0.0988	-0.355	-0.799	0.195 (inactive)	-0.548	-0.066	0.188 (inactive)
C=CCOC(=O)[C@H]1[C@@H]2C(=O)O[C@@H](c3ccccc3)[C@@H](c3ccccc3)N2[C@@H](c2ccc(OCCOC(=O)[C@H]3C[C@H]4C(=O)N[C@@H](CCCCN(C)C)C(=O)N4[C@H]3c3ccc(O)cc3)cc2)[C@]12C(=O)Nc1ccc(I)cc12	-0.041	-0.032	-0.959	-0.203	0.427	0.75	-0.623 (inactive)	0.742	0.192	-0.708 (inactive)
C=CCOC(=O)[C@H]1[C@@H]2C(=O)O[C@@H](c3ccccc3)[C@@H](c3ccccc3)N2[C@@H](c2ccc(OCCOC(=O)[C@@H]3C[C@@H]4C(=O)N[C@@H](CC(C)C)C(=O)N4[C@@H]3c3ccc(O)cc3)cc2)[C@]12C(=O)Nc1ccccc12	-1.02	0.385	-0.529	-0.206	0.162	-1.89	0.0514 (inactive)	-0.89	-0.836	0.414 (inactive)
COc1ccc(C#Cc2ccc3c(c2)[C@]2(C(=O)N3)[C@H](c3ccccc3OCCO)N3[C@H](c4ccccc4)[C@H](c4ccccc4)OC(=O)[C@H]3[C@@H]2C(=O)Nc2nc3ccccc3s2)cc1	0.855	0.453	-0.543	-2.43	-2.65	-3.4	2.29 (inactive)	-0.631	-1.28	-2.07 (inactive)
